Hit rate of the full screen: of about 3,600 compounds, about 900 (25%) were called active. No rule for the calls is given here. Only a sample is shown. Entries with a potency or affinity are not part of this list.
target: Protein Tat (Human immunodeficiency virus type 1 group M subtype B (isolate HXB2)) (UniProt P04608); assay: HIV-1 Tat–TAR interaction blockers – biochemical, fluorescence polarization, FAM-labeled TAR RNA, counter-screen for Vif-APOBEC3G degradation inhibitor project, dose response (AID 1117361); settings: Tat-TAR RNA binding; series mostly up to 100 µM

Row | SMILES | outcome
1 | COc1ccc(OC)c(NC(=O)CCN2CCC(C)CC2)c1 | inactive
2 | COc1ccccc1N(C)S(=O)(=O)c1ccc(C(=O)NC(C)(C)C)cc1 | inactive
3 | Cc1ccn(C(=O)c2cc3ccccc3oc2=O)n1 | inactive
4 | COc1ccc(-n2ncc3c(N4CCC(C(N)=O)CC4)ncnc32)cc1 | inactive
5 | CCCn1c(SCC(=O)c2cc(C)ccc2C)n[nH]c1=O | inactive
6 | CCOC(=O)CSc1nnc(CNC(=O)c2ccccc2OC)n1-c1ccc(OC)cc1 | inactive
7 | Cc1ccc(C)c(-n2c(SCC(N)=O)nnc2-c2ccccn2)c1 | inactive
8 | CCOc1ccc(-n2c(SCC(N)=O)nnc2-c2cccnc2)cc1 | inactive
9 | Cc1cccc(-n2c(=O)cc(N3CCN(c4ccc(F)cc4)CC3)[nH]c2=O)c1 | inactive
10 | S=C1NC2(CCCCCC2)N=C1c1ccccc1 | inactive
11 | Cc1ccc(C)c(/C(O)=C2/C(=O)C(=O)N(CCN3CCOCC3)C2c2ccco2)c1 (stereo not given) | inactive
12 | COc1ccc(OC)c(NC(=O)CC2C(=O)NCCN2C(=O)Nc2cccc(Cl)c2)c1 (stereo not given) | inactive
13 | O=C(O)C1CCN(S(=O)(=O)/C=C/c2ccccc2)CC1 | inactive
14 | Cc1ccnc(N2CCC(C(=O)NNC(=O)c3ccccc3C)CC2)n1 | inactive
15 | CCn1c(CNC(=O)Cc2ccc(OC)cc2)nnc1SCC(=O)Nc1ccc(C(=O)O)cc1 | inactive
16 | Cc1nn(C(=O)c2cccnc2)c(C)c1C | inactive
17 | COC(=O)Cc1c(C)nc2nc(-c3cccnc3)[nH]n2c1=O | inactive
18 | O=C(NCc1ccco1)C1CCCN(S(=O)(=O)c2cccc3nsnc23)C1 (stereo not given) | inactive
19 | COc1cc(/C=C(\C#N)c2nc3ccccc3[nH]2)c([N+](=O)[O-])cc1OCc1ccccc1 | inactive
20 | c1ccc(SCc2nc3ccccc3[nH]2)cc1 | inactive
21 | CC1(C)C2CCC1(CS(=O)(=O)Nc1cccc(S(N)(=O)=O)c1)C(=O)C2 (stereo not given) | inactive
22 | COc1ccc(N2CCN(C(=O)c3c(-c4ccccc4)noc3C)CC2)cc1 | inactive
23 | COc1ccc(NC(=O)c2c(OC)cccc2OC)c(OC)c1 | inactive
24 | COc1ccc(OC)c(NC(=O)NCc2ccc(F)cc2)c1 | inactive
25 | Cn1nc(CC(=O)NCCN2C(=O)CSC2=O)c2ccccc2c1=O | inactive
26 | CCOc1ccc(-n2c(SCC(=O)Nc3cc(C)on3)nnc2-c2c[nH]c3ccccc23)cc1 | inactive
27 | COc1cccc(NC(=O)Nc2nnc(N3C(C)CCCC3C)s2)c1 (stereo not given) | inactive
28 | COC(=O)c1cc(=O)n(Cc2ccc3c(c2)OCO3)c(=Nc2ccc(F)c(Cl)c2)s1 | inactive
29 | COCCn1c(SCC(=O)Nc2ccccc2F)nc2c([nH]c3ccccc32)c1=O | inactive
30 | O=C(O)CN1C(=O)CSc2ccccc21 | inactive
